PLK1 PBD block: blocks phosphopeptide binding to human PLK1 polo-box domain; 360,000 compounds, 2.8% hits; Plk1 PBD binding of FITC phosphopeptide, fluorescence polarization; P53350; Potency, µM, hits mostly inhibitors; also: series mostly up to about 57 µM; nearly all actives have a fitted effect of over 65% in size
KAT2A inh: GCN5L2 (KAT2A) acetyltransferase inhibition | Q92830 | GCN5L2 HAT assay, ThioGlo1 CoA-SH fluorescence | Potency, µM (highest dose often 58.9 µM), most hits filed as inhibitors | 390,000 compounds, 0.21% hits | AID 504327
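Preincubate 20nM GCN5L2 with compound 15 min, RT → add 50uM ThioGlo1 + 75uM H3(1-25) + 70uM acetyl-CoA → read fluorescence 0 and 20 min. Primary qHTS; fluorescent artifacts likely.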
VDR inhibitor: vitamin D3 receptor (human) inhibition. P11473. VDR-SRC2-3 peptide fluorescence polarization, 2 h. Potency, µM, hits mostly inhibitors. 400,000 compounds, 0.93% hits
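Reagent solutions, kept cold and dark, are dispensed first; compounds are then pinned in at 23 nl, plates briefly spun, and incubated 2 h at ambient temperature. Inhibition of VDR–SRC2-3 peptide binding is read by fluorescence polarization.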
TSG101-PTAP inh: blocks PTAP/TSG101 interaction to inhibit HIV-1 budding; Q99816; Fluorescence polarization, FITC-PTAP peptide / Tsg101 binding; Potency, µM (doses to about 115 µM), actives largely listed as inhibitors; 340,000 tested, under 10 active; AID 493005; active = well fitted inhibition curve with a large enough effect in the main read-out, with a control signal flat, not every such curve was filed as active; inconclusive = small, poorly fitted or top-dose-only effect, or effect the other way, or a change in a side signal; inactive = no such curve, though single readings can be large or run the other way
Target sequence (Q99816 whole entry, looked up): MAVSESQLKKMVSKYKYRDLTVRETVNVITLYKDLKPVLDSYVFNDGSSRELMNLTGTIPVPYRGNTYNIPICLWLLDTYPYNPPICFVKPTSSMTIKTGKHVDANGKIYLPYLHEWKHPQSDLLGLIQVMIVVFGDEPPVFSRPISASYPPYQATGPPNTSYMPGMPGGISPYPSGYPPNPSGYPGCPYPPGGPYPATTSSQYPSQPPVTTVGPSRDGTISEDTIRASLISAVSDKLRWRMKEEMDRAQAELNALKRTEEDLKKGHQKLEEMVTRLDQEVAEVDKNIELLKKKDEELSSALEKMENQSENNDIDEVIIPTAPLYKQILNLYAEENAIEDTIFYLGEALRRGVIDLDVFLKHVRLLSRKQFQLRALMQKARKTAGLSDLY
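Fluorescence polarization binding of Tsg101 binding domain (10 uM final) to FITC-labeled PTAP peptide (50 nM final) in HEPES pH 7.5 buffer with NaCl, Tween 20, EDTA, TCEP. Compounds added before peptide; binding 20 min at RT.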
USP1 inh: inhibitors of human USP1/UAF1 deubiquitinase; O94782; recombinant USP1/UAF1, Ub-Rhodamine cleavage fluorescence; Potency, µM (series often up to 57.1 µM), usual class: inhibitors; 390,000 compounds, 0.23% hits; also: nearly all actives have a fitted effect of over 60% in size
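Step one: compound is pinned into 1nM USP1/UAF1 in HEPES pH 7.8 buffer with TCEP. Step two: 15 min room-temperature incubation. Step three: Ub-Rho (150nM final) starts cleavage, tracked by fluorescence over six one-minute reads.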
TbPYK inh: Trypanosoma brucei pyruvate kinase inhibition, cherry-pick confirmation | AID 720569 | recombinant TbPYK, Kinase-Glo ATP luminescence | Potency, µM (titrated, usually from 76.9 µM), actives largely listed as inhibitors | shares compounds with PLK1 PBD block | 890 compounds, 67% hits; also: nearly all actives have a fitted effect of over 70% in size
TbPYK ADP-Glo: inhibits T. brucei pyruvate kinase in orthogonal ADP-Glo assay. shares compounds with PLK1 PBD block. recombinant TbPYK, ADP-Glo luminescence, 60 min. Potency, µM (highest dose often 76.9 µM), actives largely listed as inhibitors. 890 compounds, 62% hits. AID 720584; also: nearly all actives have a fitted effect of over 75% in size
Numbers stand for hits. Hits are enriched below; roughly 3% of the tested compounds scored in any of these assays. Unless noted, calls follow the shape of the dose curve; as a rule, active = well fitted curve in the direction sought with a large enough effect; inconclusive = small, poorly fitted or top-dose-only effect, or another doubt; inactive = no such curve, though single readings can be large; an effect the other way counts as inactive or inconclusive.

CC(C)C1Nc2ccc(C(=O)O)cc2C2C=CCC21 (stereo unspecified) was read as PLK1 PBD block inconclusive, KAT2A inh inactive, VDR inhibitor inconclusive, TSG101-PTAP inh inactive, USP1 inh inactive, TbPYK inh inconclusive and TbPYK ADP-Glo inconclusive.
`Cc1ccccc1-c1nc2scc(CCNS(=O)(=O)c3ccccc3)n2n1` gave KAT2A inh inactive, VDR inhibitor inactive and USP1 inh inconclusive.
O=C(CSc1ccc(-c2ccco2)nn1)c1ccccc1 was read as PLK1 PBD block inconclusive, KAT2A inh inactive, VDR inhibitor inactive, TSG101-PTAP inh inactive, USP1 inh inactive, TbPYK inh inconclusive and TbPYK ADP-Glo 31.6µM.
Screening Cc1ccc(N2C(=O)CC(Sc3ccccc3C(=O)O)C2=O)cc1C (stereo unspecified) returned PLK1 PBD block inconclusive, KAT2A inh inactive, VDR inhibitor inactive, TSG101-PTAP inh inactive and USP1 inh inactive.
Screening CC1=NN(c2ccccc2)C(=O)/C1=C/C=C/c1ccc(N(C)C)cc1 returned PLK1 PBD block inactive, KAT2A inh inactive, VDR inhibitor 79.4µM, TSG101-PTAP inh inactive, USP1 inh inactive, TbPYK inh 25.1µM and TbPYK ADP-Glo inactive.
For COc1cccc(/C=N/N2C(=O)CSC2=S)c1O the results were PLK1 PBD block inconclusive, KAT2A inh inactive, VDR inhibitor inconclusive, TSG101-PTAP inh inactive, USP1 inh inactive, TbPYK inh inconclusive and TbPYK ADP-Glo inconclusive.
`Nc1ccc(S(=O)(=O)c2cc(O)c3ccccc3c2O)cc1` gave PLK1 PBD block 2.67µM, VDR inhibitor inconclusive, TSG101-PTAP inh inactive, USP1 inh inconclusive, TbPYK inh 12.6µM and TbPYK ADP-Glo 31.6µM.
Screening O=[N+]([O-])c1ccc2c(c1)-c1ccccc1C2O (stereo unspecified) returned PLK1 PBD block 8.4µM, USP1 inh inactive, TbPYK inh inconclusive and TbPYK ADP-Glo 35µM.
`Cc1ccc(N(CC(=O)NCc2ccc3c(c2)OCO3)C(=O)CCC(=O)Nc2ccccn2)cc1` gave PLK1 PBD block inactive, KAT2A inh inactive, VDR inhibitor inactive, TSG101-PTAP inh inactive and USP1 inh inactive.
Screening NCCCC[C@@H](C(=O)N1CCNCC1)n1cc(CN)nn1 returned PLK1 PBD block inactive, KAT2A inh inactive, VDR inhibitor inactive, TSG101-PTAP inh inactive and USP1 inh inactive.
Screening COc1ccc(OC)c(NC(=O)c2ccccc2N(Cc2ccccc2)S(C)(=O)=O)c1 returned PLK1 PBD block inactive, KAT2A inh inactive, VDR inhibitor inactive, TSG101-PTAP inh inactive, USP1 inh inactive, TbPYK inh 8.91µM and TbPYK ADP-Glo 14.1µM.
For CCOc1ccc(-n2nc3ccc(NC(=O)COc4ccccc4C)cc3n2)cc1 the results were KAT2A inh inactive, VDR inhibitor inactive and USP1 inh inactive.
Cc1cccc(NC(=S)NNC(=O)c2ccco2)c1 was read as PLK1 PBD block inactive, KAT2A inh inactive, VDR inhibitor inactive, TSG101-PTAP inh inactive and USP1 inh inactive.
`CCOc1ccccc1N1CSC2=C(C#N)C(c3c(OC)ccc4ccccc34)CC(=O)N2C1` (stereo unspecified) gave PLK1 PBD block 19µM, KAT2A inh 28µM, VDR inhibitor inconclusive, TSG101-PTAP inh inactive, USP1 inh inactive, TbPYK inh 1.4µM and TbPYK ADP-Glo 1.8µM.
For COc1cc(NC(=O)c2cccc3c(-c4cnn(C)c4)coc23)cc(OC)c1OC the results were PLK1 PBD block inactive.
Screening Cc1ccc(Nc2cc(C(=O)NCc3cccs3)c3ccccc3n2)c(C)c1 returned KAT2A inh inactive, VDR inhibitor inactive and USP1 inh inactive.
CCc1nc2cccnc2n1-c1ccc(CC(=O)Nc2ccc(C)cc2)cc1 was read as KAT2A inh inconclusive, VDR inhibitor inactive and USP1 inh inactive.
For O=C1CSC(=S)N1N=Cc1c(O)ccc2ccccc12 the results were PLK1 PBD block inactive, VDR inhibitor inconclusive, TSG101-PTAP inh inactive, USP1 inh inactive, TbPYK inh inconclusive and TbPYK ADP-Glo 15.8µM.
`Cn1cccc1C(=O)C(=O)Nc1cc(Cl)cc(Cl)c1` gave PLK1 PBD block 2.99µM, KAT2A inh inactive, VDR inhibitor inconclusive, TSG101-PTAP inh inactive, USP1 inh inactive, TbPYK inh inactive and TbPYK ADP-Glo inactive.
For FC(F)(F)Oc1ccc(Nc2nc(N3CCOCC3)nc(N3CCOCC3)n2)cc1 the results were PLK1 PBD block 4.7µM, KAT2A inh inactive, VDR inhibitor inconclusive, TSG101-PTAP inh inactive, USP1 inh inactive, TbPYK inh inactive and TbPYK ADP-Glo inactive.
For COC(=O)c1sc(-c2ccccc2)cc1NC(=O)c1ccc(OC)cc1 the results were PLK1 PBD block inactive, KAT2A inh inactive, VDR inhibitor inactive, TSG101-PTAP inh inactive and USP1 inh inactive.
O=S1(=O)N[C@H](Cc2ccccc2)COc2cc(N3CCN(Cc4ccccc4F)CC3)ccc21 was read as PLK1 PBD block inactive.
Screening CC(C)CCN(C(=O)Nc1ccc(Cl)c(Cl)c1)C1CCN(C(C)C)CC1 returned KAT2A inh inactive, VDR inhibitor inactive and USP1 inh inactive.
O=C(O)c1ccc(-c2nc(-c3ccccc3)cs2)cc1 was read as PLK1 PBD block inactive, KAT2A inh inactive, VDR inhibitor inactive, TSG101-PTAP inh inactive and USP1 inh inactive.
`Cc1ccc(S(=O)(=O)NN=CC=CC=NNS(=O)(=O)c2ccc(C)cc2)cc1` gave PLK1 PBD block inconclusive, USP1 inh inactive, TbPYK inh 31.6µM and TbPYK ADP-Glo 35.5µM.
`CCOC(=O)c1ccc(NC(=O)c2sc3nc(N4CCOCC4)c4c(c3c2N)CCCC4)cc1` gave PLK1 PBD block inactive, KAT2A inh inactive, VDR inhibitor inactive, TSG101-PTAP inh inactive, USP1 inh inactive, TbPYK inh inconclusive and TbPYK ADP-Glo inconclusive.
`CCOc1ccccc1NC(=O)CSc1nccn1-c1cccc(C)c1` gave KAT2A inh inactive, VDR inhibitor inactive and USP1 inh inactive.
Screening N#Cc1cc2c(nc1SCc1cccnc1)CCCC2 returned PLK1 PBD block 26.7µM, KAT2A inh inactive, VDR inhibitor inactive, TSG101-PTAP inh inactive, USP1 inh inactive, TbPYK inh 3.98µM and TbPYK ADP-Glo 6.31µM.
CCC(c1nnc(SCC(=O)Nc2cc(C)on2)o1)N(C)C (stereo unspecified) was read as PLK1 PBD block inconclusive, KAT2A inh inactive, VDR inhibitor inactive, TSG101-PTAP inh inactive and USP1 inh inactive.
`Cc1ccc(S(=O)(=O)n2c([N+](=O)[O-])cnc2C)c(C)c1C` gave PLK1 PBD block 21.2µM, KAT2A inh inactive, VDR inhibitor 44.7µM, TSG101-PTAP inh inactive, USP1 inh inactive, TbPYK inh inactive and TbPYK ADP-Glo inactive.
